Screens from PubChem.
MITF primary = blocks human microphthalmia-associated transcription factor | O75030 | AlphaScreen MITF homodimerization, bead proximity signal | inhibition, % at 2.6 µM | 0.91% of 650,000 active; in the data active = inhibition above about 50%;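 also: 0% = vehicle wells with protein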
TEAD-YAP inh = TEAD-YAP interaction inhibition | HEK-TIYL cells, TEAD-Gal4/YAP UAS-luciferase luminescence | inhibition, % at 9.12 µM | 1.4% of 640,000 active; in the data active = inhibition above about 32%;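 also: 0% = median of test compound wells and 100% = reference inhibitor wells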
FBW7 activator = human FBW7 E3 ligase activation, primary screen; Q969H0; AlphaScreen FBW7–phospho-cyclin E peptide binding, activator screen; normalized activity (activation), % at 26.1 µM; 0.13% of 650,000 active; in the data active = normalized activity above about 1.9%;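 also: purified mutant Fbw7 with reduced substrate affinity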
GPR151 ag = activates the human receptor GPR151 | PathHunter beta-arrestin GPR151 cells, luminescence | Q8TDV0 | 1% of 650,000 active | activation, % at 11.2 µM; in the data active = activation above about 4.9%;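 also: 0% = median of compound wells and 100% = cells with positive control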
Target sequence (Q8TDV0 whole entry, looked up): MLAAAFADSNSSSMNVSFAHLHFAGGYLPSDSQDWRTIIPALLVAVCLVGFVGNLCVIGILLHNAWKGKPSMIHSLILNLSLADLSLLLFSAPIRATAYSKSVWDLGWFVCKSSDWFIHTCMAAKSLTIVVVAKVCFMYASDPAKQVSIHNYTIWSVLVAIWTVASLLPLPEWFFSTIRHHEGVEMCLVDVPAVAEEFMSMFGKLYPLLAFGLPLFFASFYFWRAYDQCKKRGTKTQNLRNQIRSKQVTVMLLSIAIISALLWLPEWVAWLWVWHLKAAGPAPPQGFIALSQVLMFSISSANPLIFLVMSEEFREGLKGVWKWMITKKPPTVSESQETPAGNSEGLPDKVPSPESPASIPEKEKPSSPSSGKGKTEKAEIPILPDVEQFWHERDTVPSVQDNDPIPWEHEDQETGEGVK
Starred values were filed as active, the others as inactive. Rows were chosen to be rich in hits. Some 3.4% of all compounds tested hit in one or more screens of this group.

SMILES	MITF primary	TEAD-YAP inh	FBW7 activator	GPR151 ag
Cc1c(Cl)cccc1NC(=O)c1cc(S(=O)(=O)NCc2ccco2)ccc1F	14.8	3.3	2.0*	-7.5
COc1cc(C(=O)O)c(-n2c(C)ccc2C)cc1OC	71.7*	0.2	-1.3	-0.9
COC(=O)c1ccc(CSCC(=O)c2cc(C)n(CC3CCCO3)c2C)cc1 (stereo not given)	0.6	36.8*	-0.3	2.1
CCOC(=O)c1ccc2c(c1)C1C=CCC1C(c1ccc(C(=O)O)cc1)N2 (stereo not given)	68.0*	7.3	-2.3	-0.2
CCOC(=O)c1sc(NC(=O)CSc2nnc(CNC(=O)Cc3ccccc3)n2-c2ccccc2OC)c(C(=O)OCC)c1C	1.3	3.4	0.1	-1.7
COc1cccc(/C=C2/NC(=O)N(c3ccccc3)C2=O)c1O	-11.3	34.9*	0.1	-7.4
O=C(OC1CCCCC1=O)c1ccc(S(=O)(=O)NCc2ccco2)cc1 (stereo not given)	14.5	-0.2	0.0	0.5
COc1cc(/C=N/O)ccc1OCc1ccc(F)cc1	-10.8	-40.8	-0.3	-3.2
COc1cccc(C2Nc3ccc(C(=O)c4ccccc4)cc3NC3=C2C(=O)CCC3)c1 (stereo not given)	-1.9	60.0*	0.1	1.0
COc1ccc(S(=O)(=O)N(Cc2ccccc2)c2ccccc2C(=O)NCc2ccncc2)cc1	12.7	56.1*	0.5	0.9
CC1(C)CC(=O)C2=C(C1)Nc1ccccc1NC2c1ccc2c(c1)OCO2 (stereo not given)	-3.1	-21.5	-0.2	-1.7
COc1ccc(NC(=O)CNC(=O)Cn2cnc3sc(C)cc3c2=O)cc1OC	7.4	6.3	0.0	0.3
O=C(/C=N/O)Nc1cccc(C(=O)O)c1	3.9	4.8	-0.1	-4.4
CC(=O)C/C(C)=N/NC(=O)C(C)Oc1ccc(Cl)cc1C (stereo not given)	3.2	17.4	0.2	-0.3
CCCCN(C)C(=O)C1c2ccccc2C(=O)N(CCOC)C1c1c[nH]c2ccccc12 (stereo not given)	1.0	2.6	0.1	0.2
C=CCOC(=O)/C(C#N)=C/c1ccc(OCC(=O)O)cc1	-8.0	-3.0	0.0	-2.0
COc1cccc(C2(O)CSC3=C(C#N)C(c4cccc(F)c4)CC(=O)N32)c1 (stereo not given)	-23.4	48.1*	-0.6	0.0
CCc1ccccc1NC(=O)C(=O)NCCOC	-24.8	8.1	0.0	-0.4
NNC(=O)/C(=C/c1ccc2c(c1)OCO2)NC(=O)c1ccccc1Cl	6.0	-1.8	0.0	0.8
COc1ccc(CCN(C(=O)/C=C/C(=O)O)C2CC(=O)N(c3ccccc3)C2=O)cc1OC (stereo not given)	13.7	-6.0	0.3	0.9
CC1CCC(C(C)C)C(OC(=O)Cn2c(-c3ccc(Cl)cc3)[n+](C)c3ccccc32)C1 (stereo not given)	-3.0	45.3*	-0.1	3.7
COc1cc(Cl)cc(/C=N/N(C)C2=NS(=O)(=O)c3ccccc32)c1O	3.2	-5.0	0.0	0.8
C=CCNC(=O)c1scc2c1OCCO2	9.3	15.0	0.0	-0.9
COc1ccc(O)c(CN2CCN(Cc3ccccc3OC)CC2)c1	69.0*	-4.1	-0.2	-1.2
COc1ccc(-c2n[nH]c(=S)n2-c2cc(OC)ccc2OC)cc1	1.8	7.4	0.0	1.1
SMILES	MITF primary	TEAD-YAP inh	FBW7 activator	GPR151 ag
CCNc1nc(Nc2ccccc2)c2ncn(-c3ccccc3)c2n1	2.7	-6.2	0.0	-2.8
Cc1cnc(NCCN2CCOCC2)nc1NCc1cccc(C(F)(F)F)c1	-5.8	32.1*	0.0	1.4
CCOc1ccccc1C1CC(=O)NC(SCC(=O)OC)=C1C#N (stereo not given)	7.1	59.4*	-0.1	0.1
COc1ccc(C2CC(=O)N(CC(=O)c3ccccc3)c3ccccc3S2)cc1OC (stereo not given)	5.5	75.7*	0.0	1.7
O=C1CN(C(=O)COC(=O)c2ccc([N+](=O)[O-])o2)c2ccccc2N1	-7.3	6.3	-0.1	-1.4
COc1ccc(Br)cc1C(=O)O	3.8	3.3	0.0	0.0
CC1=C(C(=O)OC(C)C)C(c2ccc([N+](=O)[O-])cc2)NC(=O)N1 (stereo not given)	-1.5	0.7	-0.1	-0.1
CN(CCO)C1CCc2c(sc3ncn(CC4CCCCC4)c(=O)c23)C1 (stereo not given)	-6.7	49.2*	-0.1	0.4
CCCn1c(=O)n(C)c(=O)c2c3oc(=O)c(NC(=O)c4cccs4)cc3[nH]c21	14.9	-6.7	0.1	0.8
CC(Oc1cccc(C(F)(F)F)c1)C(=O)NNC(=O)Nc1ccccc1C(F)(F)F (stereo not given)	7.4	14.8	0.1	0.9
O=C(NCc1ccc(C(=O)NCCc2ccccn2)cc1)Nc1ccc(-c2cn[nH]c2)cc1	26.4	2.5	1.9*	1.4
CCCOC(=O)C1=C(C)N(CC)C(=O)NC1c1ccccc1[N+](=O)[O-] (stereo not given)	5.8	11.7	2.5*	-0.1
Cc1ccc(C)c(N2C(=O)/C(=C/c3ccc(Cl)cc3)C=C2c2ccccc2)c1	0.1	3.6	0.1	-0.6
CC(C)[C@@H](CO)Nc1ccc2ncc(-c3cccc(Cl)c3)n2n1	-1.8	5.5	2.0*	-0.4
O=C(O)CCC(=O)Nc1cccc(-c2nc3cc4ccccc4cc3[nH]2)c1	-29.9	33.9*	0.0	-5.5
O=C(Cn1[nH]c(=O)c2ccccc2c1=O)NCc1cccnc1	2.1	10.3	0.0	-0.1
COc1ccc(-c2cnnc(NCCCn3ccnc3)n2)cc1	1.2	32.3*	0.0	-0.1
Cc1cc(Nc2ccc(N3CCOCC3)cc2)nc(Nc2nc3ccccc3n2C)n1	6.8	42.1*	-0.3	1.1
O=C(NCc1ccco1)C1CC(=O)N(c2ccc(F)cc2)C1 (stereo not given)	0.9	0.1	-0.2	-1.0
Cc1nc2ccc(C(=O)NCCN(C)C)cc2[nH]1	6.0	5.4	-0.2	-1.1
COc1ccc(CC(=O)Nc2cc(C)cc(C)c2)cc1OC	6.4	-5.8	-0.1	0.8
O=C(COC(=O)c1cc(=O)c2ccccc2o1)Nc1c(F)cccc1F	3.3	4.1	-0.1	-0.7
COC(=O)C1=C(N)n2c(s/c(=C/c3ccco3)c2=O)=C(C(=O)OC)C1c1ccco1 (stereo not given)	18.5	49.1*	0.4	0.5
COc1ccc(-c2cc(C(F)(F)F)n3ncc(C(=O)NC(C)C)c3n2)cc1OC	-5.0	-17.3	-0.1	0.3
Nc1c(C(=O)Nc2ccc3c(c2)OCCO3)sc2nc3cc4c(cc3cc12)OCCO4	11.1	-77.3	0.1	-0.1
SMILES	MITF primary	TEAD-YAP inh	FBW7 activator	GPR151 ag
Cc1c(Cl)cccc1-n1c(SCc2cc(=O)n3ccccc3n2)nc2[nH]ncc2c1=O	13.6	27.5	-0.1	0.1
Cc1ccccc1-n1nc2c(c1NC(=O)c1cc([N+](=O)[O-])ccc1Cl)CS(=O)(=O)C2	-18.9	67.3*	-0.1	3.2
COc1ccc(Cl)cc1C(=O)N1CCN(c2ccccc2OC)CC1	6.1	54.4*	0.1	-0.7
OCc1ccc(-c2cnc3ccc(NCc4ccc5c(c4)OCO5)nn23)cc1	11.4	57.7*	0.7	-1.0
COC(=O)c1ccccc1OC(=O)c1ccc2c(c1)C1C=CCC1C(C(=O)O)N2 (stereo not given)	68.3*	7.2	-0.5	0.1
Cc1cc(=O)oc2cc(OC(=O)c3ccco3)ccc12	14.6	-1.3	0.1	0.3
COC(=O)c1cc2c(cc1NC(=O)c1cccc3c1SCCC3=O)OCO2	-1.0	51.3*	0.0	-0.3
COc1ccc(CCNc2cc(Nc3cnccn3)nc(N)n2)cc1	-5.5	34.9*	-0.1	-0.5
